Only some compounds are listed: those with a hit (about 4.5% of all), similar ones and a draw of the others.
Gli-Sufu antag: antagonists of Gli-Sufu signaling; inhibition, % at 5 µM; 340,000 tested, 0.74% active; Sufu-KO-LIGHT fibroblasts, Gli luciferase reporter luminescence;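 active means inhibition above about 55%, limit read from the data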
Jurkat NFkB inh: lowers PMA/ionomycin-induced NF-kB signal in Jurkat cells. PMA/ionomycin-induced NF-kB luciferase reporter, luminescence. inhibition, % at 4 µM. 330,000 tested, 0.53% active; in the data active means inhibition above about 50%
aSyn UTR inh: MLPCN primary screen, SNCA 5' untranslated region. alpha-synuclein 5'UTR reporter, inhibitor activity. inhibition, % (tested at 7.5 µM). 300,000 tested, 0.82% active. AID 1813; in the data active means inhibition above about 60%;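 further: H4 neuroglioblastoma cells stably carrying SNCA 5'UTR luciferase fusion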
CSC inhib: blocks cancer stem cells; cancer stem cell-like cells viability, luminescence; inhibition, % at 7.5 µM; 300,000 tested, 1.1% active; in the data active means inhibition above about 75%; tested in HMLE shEcad cells
Mdm2-MdmX inh: inhibitors of human Mdm2/MdmX interaction. SaOS-2 split-luciferase Mdm2/MdmX complementation, luminescence. inhibition, % at 8 µM. 330,000 tested, 3% active;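 active means inhibition of at least 50% at 8 µM in the primary screen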
697 NFkB inh: inhibitors of the PMA/ionomycin-induced NF-kB reporter in 697 B cells. 330,000 tested, 0.33% active. 697 B-cell NF-kB luciferase reporter, 16 h. inhibition, % at 4 µM; in the data active means inhibition above about 35%
Mdm2-MdmX conf: human Mdm2/MdmX binding inhibition, confirmed | inhibition, % at 8 µM | AID 489028 | 10,000 tested, 55% active | luminescent assay | shares compounds with Mdm2-MdmX inh; in the data active means inhibition above about 40%
FLuc counter: counter-screen for Mdm2/MdmX inhibitors: full-length luciferase | shares compounds with Mdm2-MdmX inh | SaOS-2 full-length luciferase counterscreen, luminescence | inhibition, % at 8 µM | 6,200 tested, 77% active | AID 504607;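 active means mean inhibition at 8 µM reaching about 37%, which flags the compound as non-specific, limit read from the data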;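 further: p53-null SaOS-2 cells with luciferase driven by a doxycycline-inducible promoter; compound on cells about two nights before reading with doxycycline added after day one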
Hits are given with their value; i = inactive; ? = inconclusive; nt = no result given.

SMILES	Gli-Sufu antag	Jurkat NFkB inh	aSyn UTR inh	CSC inhib	Mdm2-MdmX inh	697 NFkB inh	Mdm2-MdmX conf	others
O=S(=O)(Nc1ccc(-c2ccc3nncn3n2)cc1)c1cc(F)ccc1F	i	i	i	i	i	i	nt
O=C(O)c1ccc(NC(=O)c2cccc(S(=O)(=O)Nc3ccc(C(=O)O)cc3)c2)cc1	i	i	i	i	i	i	nt
O=C(NCC(c1ccco1)N1CCCCC1)c1ccc(COc2ccc(Cl)cc2)cc1 (centres undefined)	i	nt	nt	nt	nt	nt	nt
CCCCCC(=O)Nc1ccc2oc(-c3cncc(Br)c3)nc2c1	i	i	i	i	58	i	i
O=C(Nc1ccc(C(F)(F)F)cc1)c1cc(-c2cccnc2)nc2ccc(Br)cc12	i	i	i	i	57.5	i	i
Cc1ccc(C)c(NC(=S)N=Nc2c(O)n(C)c3ccc(S(=O)(=O)N4CCOCC4)cc23)c1	i	i	78	i	67	i	45	FLuc counter=59
CCc1cc2c(=O)[nH]c(-c3ccccn3)nc2s1	58	i	?	nt	72	i	i	FLuc counter=46
CCOc1ccccc1NC(=O)CCCc1nc2ccccc2c(=O)[nH]1	i	i	i	i	64.9	i	48.6	FLuc counter=56.0
CN1C(=O)/C(=C/c2ccc(OCc3cccc(F)c3)cc2)NC1=S	i	i	i	i	i	i	nt
COc1ccc(CCn2c(SCC(=O)Nc3cc(C)on3)nc3ccccc3c2=O)cc1OC	i	i	i	i	59	i	i
COc1cc(/C=C/C(=O)N2C(=O)c3cccc(N)c3C2=O)cc(OC)c1OC	i	i	i	nt	71	i	58	FLuc counter=79
Cc1cc(N/N=C/c2ccc(Cl)cc2Cl)nc(NCc2ccccc2)n1	i	i	i	?	71	i	i
Cc1ccc(CN2CCNC(=O)C2CC(=O)N(C)C2CCOCC2)cc1 (centres undefined)	i	i	i	i	i	i	nt
O=C(COC(=O)CCc1ccccc1)NNC(=O)c1ccccc1	i	i	nt	i	i	i	nt
O=C1N/C(=N/N=C/c2ccccc2O)SC1Cc1ccc(F)cc1 (centres undefined)	i	i	i	i	71	i	53	FLuc counter=i
C=CC[C@H](CC(=O)N(CCO)Cc1ccccc1)C(=O)NC[C@H](OC(=O)[C@@H](CC=C)Cc1ccc(F)cc1)c1ccccc1	i	i	nt	i	70.7	i	i
c1ccc(CNc2nc(-c3ccccc3)nc3ccccc23)cc1	i	i	i	i	i	i	nt
Cc1cc(C)nc(NC(N)=NCCc2c[nH]c3ccccc23)n1	i	i	i	i	72	i	52	FLuc counter=54
CC(C)(C)c1ccc(/C=N/NC(=O)Cc2c[nH]c3ccccc23)cc1	i	i	i	i	55	i	i
Cc1nc2ccc(NC(=O)COc3ccccc3C)cc2s1	i	i	i	i	i	i	nt
Cc1sc(NC(=O)Cc2ccc3c(c2)OCO3)nc1-c1ccc2c(c1)CCN2C(=O)c1ccccc1F	i	i	i	i	54	i	i
CCCCCn1c(=NC(=O)c2cccnc2)c(C#N)cc2c(=O)n3cccc(C)c3nc21	i	i	i	i	73	i	51	FLuc counter=42
CC(=O)Oc1cc2c(C(=O)NCCCN3CCOCC3)c(C)oc2c2ccccc12	i	i	i	i	51	i	i
Cc1cc(C)nc(SCc2ccc(C(=O)N/N=C/c3cccc(O)c3O)cc2)n1	84	i	70	110	75	i	68	FLuc counter=i
COc1cccc(N=Cc2nc(-c3ccccc3)oc2OC(C)=O)c1	i	i	i	i	i	i	nt
SMILES	Gli-Sufu antag	Jurkat NFkB inh	aSyn UTR inh	CSC inhib	Mdm2-MdmX inh	697 NFkB inh	Mdm2-MdmX conf	others
CC(=O)c1nn(-c2ccc(C(F)(F)F)cc2)c(=O)[nH]c1=O	i	i	i	i	i	i	nt
Cc1cc(NCCCn2ccnc2)n2nc(C)c(-c3ccccc3)c2n1	i	i	i	i	i	i	nt
CCNc1nc(NC(C)C)nc(SCCOC(=O)c2ccccc2)n1	i	i	i	i	i	i	nt
Cc1ccc(S(=O)(=O)/N=C2\C=C(Nc3cccc(C(=O)O)c3)C(=O)c3ccccc32)cc1	i	i	i	nt	i	i	nt
Cc1ccc(C(=O)OCC(=O)c2cc(C)n(CC3CCCO3)c2C)cc1 (centres undefined)	i	i	i	i	i	i	nt
O=S(=O)(Cc1ccccc1)c1cnc2ccccc2n1	i	i	i	i	59	i	i
Cc1ccc(S(=O)(=O)CCC(=O)NCc2ccco2)cc1	i	i	i	i	i	i	nt
O=C(C#Cc1ccccc1)c1ccc([N+](=O)[O-])cc1	i	i	i	nt	97	i	82	FLuc counter=58
O=C(Nc1nc2ccccc2s1)C1CC(=O)N(c2ccc(Br)cc2)C1 (centres undefined)	i	i	i	i	i	i	nt
CCOC(=O)c1c(C)[nH]c(C(=O)CSc2nnnn2-c2ccccc2)c1C	i	i	i	i	i	i	nt
O=C(Cc1ccc(Br)cc1)NCc1ccccc1	i	i	i	i	64	i	52	FLuc counter=57
N#CC(C#N)=Cc1c[nH]c(=O)c(C#N)c1Nc1ccccc1	i	i	i	i	i	i	nt
CCOc1cc(/C=C\[N+](=O)[O-])ccc1OCC(=O)Nc1ccccc1C	i	i	i	76	96	i	100	FLuc counter=51
N#C/C(=C\c1ccc([N+](=O)[O-])o1)c1nc2ccccc2[nH]1	i	i	i	?	97	i	70	FLuc counter=61
COc1ccc(S(=O)(=O)Nc2cc3c4c(c2)CCN4C(=O)CC3)cc1OC	i	i	i	i	i	i	nt
Cc1nn(Cc2ccccc2Cl)c(C)c1C(=O)NCc1ccco1	i	i	i	i	i	i	nt
COC(=O)N/N=C/c1cn(CCOc2cccc(OC)c2)c2ccccc12	i	i	i	i	i	i	nt
CC[n+]1c(/C=C2/C=C(C)CC(C)(C)C2)sc2ccc(OC)cc21	i	i	i	i	54	i	i	FLuc counter=57
CCCCC(O)(c1ccc(CC)cc1)C(CN1CCOCC1)c1ccccc1 (centres undefined)	i	i	i	i	i	i	nt
NNC(=O)CSc1c(-c2ccccc2)c2cc(Cl)ccc2[nH]c1=O	i	i	i	i	i	i	nt
CCOc1ccc(NC2OCC(O)C(O)C2O)c([N+](=O)[O-])c1 (centres undefined)	i	i	i	i	i	i	nt
Cc1cnc(NC(=O)c2cc(S(=O)(=O)N(C)C)ccc2N2CCCC2)s1	i	i	nt	i	53	i	i	FLuc counter=50
CC(=O)O[C@@]1(C)C[C@@H](O)[C@]2(O)C=CO[C@@H](O[C@@H]3O[C@H](CO)[C@@H](O)[C@H](O)[C@H]3O)[C@@H]21	i	i	nt	i	i	i	nt
CC1CC(C)CN(C(=O)c2ccc(C#N)cc2)C1 (centres undefined)	i	i	i	i	i	i	nt
COc1ccccc1CNC(=O)C1CC(=O)N(c2ccc(C)c(C)c2)C1 (centres undefined)	i	i	i	i	i	i	nt
